# PLAP activator – activators of human placental alkaline phosphatase | 96,000 compounds, 1.2% hits | AID 696 | purified PLAP enzyme, luminescent substrate read-out; active compounds read high | P05187 | activation fold at 20 µM; in the data active means activation fold above about 2
# TNAP act mid DEA – human TNAP activation, intermediate phosphate acceptor. P05186. purified TNAP, CDP-star luminescence, 100 mM DEA, 30 min; active compounds read high; scale: 0 levamisole-inhibited, 1 vehicle-only enzyme. activation factor at 20 µM. 64,000 tested, under 10 active;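 active means activation factor of at least 2 at 20 µM, relative to controls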
# Target sequence (P05186 whole entry, looked up): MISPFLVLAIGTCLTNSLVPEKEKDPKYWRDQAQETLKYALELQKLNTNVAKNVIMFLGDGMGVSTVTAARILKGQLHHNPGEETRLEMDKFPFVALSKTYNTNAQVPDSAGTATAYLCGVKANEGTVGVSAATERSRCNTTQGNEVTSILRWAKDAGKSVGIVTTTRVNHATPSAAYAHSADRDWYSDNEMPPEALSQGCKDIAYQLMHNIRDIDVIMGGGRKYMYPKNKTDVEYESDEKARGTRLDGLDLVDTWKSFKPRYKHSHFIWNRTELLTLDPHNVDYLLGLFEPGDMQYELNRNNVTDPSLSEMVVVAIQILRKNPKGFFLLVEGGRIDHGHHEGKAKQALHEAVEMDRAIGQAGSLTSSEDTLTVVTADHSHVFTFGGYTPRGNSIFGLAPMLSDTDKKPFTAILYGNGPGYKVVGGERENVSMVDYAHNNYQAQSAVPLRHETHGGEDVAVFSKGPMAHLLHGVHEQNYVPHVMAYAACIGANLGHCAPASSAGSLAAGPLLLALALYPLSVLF
# E coli RNAP – inhibitors of Escherichia coli RNA polymerase. P0A8V2. E. coli RNA polymerase, fluorescence transcription assay. inhibition, %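 (tested at 10 µM)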. 62,000 compounds, 0.2% hits; in the data active means inhibition above about 20%;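 further: 0% = enzyme without compound and 100% = no enzyme blank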
# The depositor's hits bear a star; · = no result shown. Shown is part of a subset that was picked to be rich in hits.
SMILES,PLAP activator,TNAP act mid DEA,E coli RNAP
Cc1cc(C)nc(N(C#N)CC(=O)c2ccccc2)n1,0.9,1,10.8
COc1ccc2nc(NC(=O)C(NS(=O)(=O)c3cccs3)C(C)C)sc2c1 (configuration not stated),2.2*,1,12.1
O=C(CCc1ccccc1)NNC(=S)NC(=O)c1ccccc1,1.2,·,·
CC([NH2+][O-])C(C)(C)NO (configuration not stated),0.9,·,·
Cc1ccc(CNC(=O)c2ccc(Cl)cc2[N+](=O)[O-])cc1,0.8,·,·
COc1ccc2c(c1)C(C)CC(C)(C)N2C(=O)CSc1ncn[nH]1 (configuration not stated),2.4*,1,8.7
CCC(C)(C)n1nnnc1CN1CCC(c2nc3ccc(C)cc3[nH]2)CC1,2.3*,1,-0.5
Cc1ccc(C)c(NC(=S)NNC(=O)c2sccc2C)c1,2.6*,·,·
Oc1ccc(C2Nc3cccc4cccc(c34)N2)c(O)c1,1.2,·,·
O=P(OC1CCCCC1)(OC1CCCCC1)C(O)c1ccccc1 (configuration not stated),1.6,·,·
COc1ccc(C(=O)Nc2nc3ccccc3[nH]2)cc1S(=O)(=O)N1CCCC1,2*,·,·
Cc1cc(NC(c2cccnc2)c2ccc3cccnc3c2O)no1 (configuration not stated),2.4*,1,0.2
COc1ccc(C2(CNC(=O)CCC(=O)O)CCCC2)cc1OC,1.2,·,·
Cc1cc(OCCn2cc(/C(N)=N/O)c3ccccc32)ccc1Cl,0.9,·,·
Cc1ccc(C(=O)CSc2ncn[nH]2)cc1,2.3*,0.7,6.6
COCCn1c(=S)[nH]c2ccc(N(C)C)cc2c1=O,1.1,0.9,-6.4
COc1ccccc1CNC(=O)[C@@H]1CCCN1C(=O)C1CCN(S(=O)(=O)c2ccc(C)cc2)CC1,1.6,0.9,12.1
C=CCSc1nnc(NC(=O)c2nc(SCC)ncc2Cl)s1,1,·,·
CCC(CC)C1C(C#N)=C(N)Oc2n[nH]c(-c3ccccc3)c21 (configuration not stated),0.8,·,·
O=C(/C=C/c1ccccc1)NNC(=O)c1cccc(Cl)c1,1,·,·
CN1CCN(C(=O)c2ccc(N(Cc3ccc(Cl)cc3)S(C)(=O)=O)cc2)CC1,1.6,0.9,2.0
C/C(=N\NC(=O)c1ccccc1O)C1C(=O)c2ccccc2C1=O,2.1*,·,·
O=C(NCCSc1c[nH]c2ccccc12)c1ccco1,0.8,0.8,3.0
Cc1cc(C(=O)CSc2n[nH]c(N)n2)c(C)n1-c1cc(F)ccc1F,2.4*,1.1,10.0
O=C(CCC1CCCCC1)Nc1ncn[nH]1,2*,1.6,1.2
SMILES,PLAP activator,TNAP act mid DEA,E coli RNAP
Clc1ccc(CN2CCC(c3nc4ccc(Cl)cc4[nH]3)CC2)cc1,1.5,·,·
Cc1ccc(C)c(NC(=S)NNC(=O)c2ccco2)c1,2.5*,·,·
Cc1nn(Cc2cccc(F)c2)c(C)c1NC(=O)c1ccc(COc2ccccc2Cl)cc1,2*,·,·
COc1ccc(C2=NO[C@@H]3C(=O)N(c4c(C)cccc4C)C(=O)[C@H]23)cc1OC,1,1,23.6*
O=C(c1ccc(CNc2c(NC3CCCCC3)c(=O)c2=O)cc1)N1CCc2ccccc21,1.2,·,·
CCOc1ccc(-c2n[nH]c(C)c2-c2ccccc2OC)c(O)c1,1.1,1.1,4.5
N#C/C(=C(/O)COC(=O)c1ccc2c(c1)OCCO2)c1nc2ccccc2[nH]1,1.7,1,4.7
CCn1c(-c2cc3ccccc3cc2O)n[nH]c1=S,2.9*,·,·
COc1ccccc1NC(=S)NNC(=O)c1c(Cl)c(C)nn1C,1.7,·,·
Cc1cc(C)c(S(=O)(=O)N(CC(=O)N2CCCC2)C2CCCCC2)c(C)c1,1.6,0.9,2.9
CCn1c(-c2ccc3[nH]c(C)c(C)c3c2)n[nH]c1=S,2.1*,0.9,3.3
COc1ccc(C(=O)Nc2nc3ccccc3[nH]2)cc1OC,·,1.1,9.7
COc1ccc(OC)c(S(=O)(=O)Nc2ccc(Oc3ccccc3)cc2)c1,1,·,·
Cc1nc2ccc(C(C(F)(F)F)(C(F)(F)F)C(F)(F)F)cc2[nH]1,1.3,1,2.6
CCC(CC)C1C(C#N)=C(N)Oc2n[nH]c(C)c21 (configuration not stated),2.1*,0.8,10.1
Cc1sc2ncnc(N3CCCCC3)c2c1C,0.8,·,·
O=C(NC1CC1)c1cc(-c2ccccn2)nc2ccccc12,0.9,·,·
COc1ccc(Oc2c(-c3ccc(O)cc3O)n[nH]c2C)cc1,1.8,1.2,5.6
CC(=O)c1cc2cc(O)ccc2o1,1,0.9,-138.9
C=CCN1C(=O)C(CC(=O)Nc2ccc(C)cc2)SC1=Nc1c(C)n(C)n(-c2ccccc2)c1=O (configuration not stated),2.1*,·,·
N#CC1=C(S)N=C(N)C(c2nc(-c3ccccc3)cs2)C12CCCC2 (configuration not stated),2.5*,·,·
COc1cc(NC(=O)c2ccco2)c(OC)cc1NC(=O)CCC(=O)Nc1cc(C)ccc1C,0.9,0.9,10.6
CC1(c2ccc(Cl)cc2)NC(=O)N(CC(=O)N2CCCC2)C1=O (configuration not stated),1.1,0.9,-7.0
O=C(NCCCCNC(=O)c1cccnc1)c1cccnc1,1,0.9,-10.9
O=C(CSc1nnc(-c2ccncc2)n1-c1ccccc1)N1CCN(c2ccc(Cl)cc2)CC1,0.8,·,·
SMILES,PLAP activator,TNAP act mid DEA,E coli RNAP
Cc1ccc(N2CC(C(=O)Nc3ccc(S(=O)(=O)N4CCCC4)cc3)CC2=O)cc1 (configuration not stated),0.9,0.9,5.7
Cc1cc2c(cc1C)NC(c1nc3ccccc3[nH]1)C1=C(CC(C)(C)CC1=O)N2 (configuration not stated),1.1,·,·
C=CCn1c(N)c(C(=O)NCC2CCCO2)c2nc3ccccc3nc21 (configuration not stated),1.6,1,-17.4
CC(=O)c1cc2c(O)c(O)ccc2o1,0.9,0.9,21.1*
CCCc1cc(=O)oc2c(CN3CCCC3)c(O)ccc12,1.3,1,-204.2
CCOc1ccc(C(=O)N2CCC(C(=O)c3ccc4c(c3)OCCO4)CC2)cc1,1.4,0.9,9.7
COc1cccc(OC)c1/C(O)=C(\C#N)c1nc2ccccc2[nH]1,1.6,1.1,-6.7
CCCc1cc(=O)oc2c(CN3CCCC3)c(O)c(Cl)cc12,2.9*,1,·
Cc1nc(SCC(=O)c2cccc([N+](=O)[O-])c2)n[nH]1,1.7,·,·
Cc1nn(Cc2c(F)c(F)c(F)c(F)c2F)c(C)c1NC(=O)c1cccc(COc2ccccc2Cl)c1,0.9,·,·
CCCn1c(SCC(=O)Nc2nc3c(s2)CCCC3)nc2c1c(=O)n(C)c(=O)n2C,1,0.9,55.3*
CC(C)CNC(=O)c1cccc(NC(=O)C2CCCO2)c1 (configuration not stated),1,0.9,-2.6
CCc1c(C)nc(N)n2c(SCC(=O)N3CCN(c4ccccc4OC)CC3)nnc12,1.7,0.9,3.7
COc1ccc(OC)c(S(=O)(=O)Nc2ccc(O)c3ccccc23)c1,1.1,0.7,28.3*
COc1ccc(N(C(=O)c2ccco2)S(=O)(=O)c2cccs2)cc1,1,0.9,0.8
COc1ccc(-c2noc(CCCC(=O)NCCc3ccccc3)n2)cc1OC,1.3,0.9,·
CCCCOc1ccccc1NC(=O)CC1SC(=NCC)N(CC)C1=O (configuration not stated),1.3,1,3.8
O=C(CCCNS(=O)(=O)c1cccs1)N1CCN(c2cccc(Cl)c2)CC1,1.3,0.9,43.3*
O=C(Cn1nc(-c2cccc([N+](=O)[O-])c2)c2ccccc2c1=O)Nc1cccnc1,1.1,·,·
Cc1cc(NCc2ccco2)nc2cc(O)ccc12,·,0.9,-32.0
